± gives the standard deviation of the averaged measurements. The full ranking holds about 33,000 sequences; the median of “E-score (rank enrichment, -0.5 to 0.5)” is about -0.0028, and the highest 2% start at about 0.23. For the sample, the highest values were picked, then their nearest neighbours and some sequences at random.

The test system of the test is 2Sb-muMax20 (muMax20 with two 1,3-bis(methyl)benzene Cys staples, A13C/A17C and Q88C/A92C, C-terminal Lys). The test can be described thus: PBM 8-mer E-score (E-score (rank enrichment, -0.5 to 0.5)); higher = stronger preferential binding. As for the experimental part:
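Protein binding microarray (universal PBM chip covering all 10-mers in fixed probe flanks) with chemically synthesized human Max(13-93) bHLH-LZ analogs (not full-length Max) bearing noncanonical residues (hArg, Tha, Aib, Nle at 65) and aromatic Cys staples. Read-out per 8-mer (and its reverse complement): E-score (rank-based enrichment, -0.5 to 0.5) and Z-score of median probe intensity.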
In the case of TACTTCAA, the “PBM 8-mer E-score” value is 0.265 ± 0.047. With ATCGTAAT, the “PBM 8-mer E-score” value worked out at 0.246 ± 0.023. CTCTTTGA: the “PBM 8-mer E-score” value amounted to -0.0279 ± 0.036. The result for CACATTAC reads 0.235 ± 0.017; that for AAAACAGC, 0.13 ± 0.037. As for ACGATAGC, the “PBM 8-mer E-score” value is 0.0621 ± 0.019.

On to AAACCCCC, for which the “PBM 8-mer E-score” value was -0.275 ± 0.038. The result for ACGCGCGG reads 0.178 ± 0.038; that for TGCCCAAA, -0.17 ± 0.028. Under AAAGCAAG stands 0.167 ± 0.024.

As to ACTTTCTA, the “PBM 8-mer E-score” value turned out to be 0.241 ± 0.012. In the case of AACCATAA, the “PBM 8-mer E-score” value was found to be 0.13 ± 0.018.

As to CCGAGAGG, the “PBM 8-mer E-score” value worked out at -0.225 ± 0.049. Under ACTATCGC stands 0.097 ± 0.036; under GCCCAGGA, -0.14 ± 0.058.

Regarding AGTAAGTG, the “PBM 8-mer E-score” value was determined as 0.2306 ± 0.0021. For the sequence AGTAGGGC, the “PBM 8-mer E-score” value stood at 0.0716 ± 0.0035. Under GAGGATGA stands 0.0986 ± 0.081. Under GACTCTTA stands 0.151 ± 0.032; under AATCTTCC, 0.0406 ± 0.055.

For the sequence CAGATGGG, the “PBM 8-mer E-score” value came out at -0.06 ± 0.043. The result for AAGTGGGA reads 0.281 ± 0.018; that for AATATTAC, 0.26 ± 0.0093.

Take AACTGAGG: the “PBM 8-mer E-score” value was -0.066 ± 0.0013. The result for CGTAATTA reads 0.202 ± 0.046. On to ACTTGCGA, for which the “PBM 8-mer E-score” value amounted to 0.141 ± 0.053. Under AATGCATA stands 0.155 ± 0.01.

Turning to ACTATAGC, the “PBM 8-mer E-score” value is -0.0113 ± 0.072. Under ACCTTTCC stands 0.0327 ± 0.034; under ATTGCATA, 0.228 ± 0.028. Under GGAAATTA stands 0.304 ± 0.016; under GAAACAAC, 0.0094 ± 0.1; under CGGTCGGA, -0.196 ± 0.0063. Regarding AGCGCAGA, the “PBM 8-mer E-score” value was -0.126 ± 0.074. On to ATAGAAAC, for which the “PBM 8-mer E-score” value was 0.0134 ± 0.036. The result for ATGCGAGA reads -0.0394 ± 0.1.

As for CAAAAACA, the “PBM 8-mer E-score” value was 0.00439 ± 0.066. As to GAACATAA, the “PBM 8-mer E-score” value is 0.198 ± 0.058. Under GGGGATAA stands 0.234 ± 0.063. With ATGTGGAA, the “PBM 8-mer E-score” value was 0.173 ± 0.015. Under GGAACACC stands -0.18 ± 0.026; under AATATCCG, -0.0514 ± 0.051. Take ACTGAGCC: the “PBM 8-mer E-score” value came out at -0.209 ± 0.022. Regarding AAACAAAC, the “PBM 8-mer E-score” value was found to be 0.0967 ± 0.0062. Under AGGGAAAC stands 0.00477 ± 0.00053. The result for CCCGGCCG reads -0.233 ± 0.084; that for ATCAGAAT, -0.0334 ± 0.0022; that for GTAGGGTA, 0.266 ± 0.013. Consider AATAGGAA, for which the “PBM 8-mer E-score” value amounted to -0.0166 ± 0.01. The result for GTTGCTAA reads 0.124 ± 0.023; that for ATTGTATG, 0.172 ± 0.066. With CACCTATA, the “PBM 8-mer E-score” value is 0.232 ± 0.056.

CCCCTTCA: the “PBM 8-mer E-score” value came out at 0.294 ± 0.014. Take CAATAATG: the “PBM 8-mer E-score” value was 0.0644 ± 0.019. The result for ACCAAAGT reads -0.131 ± 0.004; that for CGGGGTAA, 0.19 ± 0.055. The result for ACTTCTCT reads -0.115 ± 0.094. Under AATATGAG stands -0.034 ± 0.019.

Turning to AAAAAAAG, the “PBM 8-mer E-score” value came out at 0.126 ± 0.056. The result for GACTCAGA reads -0.115 ± 0.064; that for GAGCCAAA, -0.057 ± 0.017; that for GCCGCCCC, 0.0256 ± 0.14. Under ATATTGAA stands 0.0093 ± 0.059; under GCTACTAA, 0.082 ± 0.075.

For GCTCCGTA, the “PBM 8-mer E-score” value was -0.181 ± 0.026. The result for AGGTATAA reads 0.147 ± 0.0065; that for AATTTAAA, 0.0161 ± 0.022. In the case of AATCAAAC, the “PBM 8-mer E-score” value was 0.16 ± 0.021. For the sequence AGCCCACG, the “PBM 8-mer E-score” value worked out at 0.0705 ± 0.024.

AGACCTAG: the “PBM 8-mer E-score” value worked out at -0.205 ± 0.0049. On to CACTAGAG, for which the “PBM 8-mer E-score” value amounted to -0.0261 ± 0.065.

With TAATGGGA, the “PBM 8-mer E-score” value was 0.147 ± 0.011. Take CCGTAGAG: the “PBM 8-mer E-score” value was found to be -0.0843 ± 0.033. The result for GTCATTAA reads 0.269 ± 0.035; that for GGGTTGTA, 0.0272 ± 0.0033; that for AGCCTTCA, 0.149 ± 0.085.

AGGTGCGG: the “PBM 8-mer E-score” value is 0.0251 ± 0.022. The result for ACGAAGAT reads 0.0215 ± 0.059; that for AGACAATA, 0.242 ± 0.082. The result for CCGTTTAA reads -0.0517 ± 0.035; that for AGTAGAAT, 0.192 ± 0.0085. For TGGGGTAA, the “PBM 8-mer E-score” value was 0.266 ± 0.033.

For the sequence ACAACCAT, the “PBM 8-mer E-score” value was determined as 0.266 ± 0.01. The result for GAATAACA reads 0.186 ± 0.011. Under CCGCCCCA stands 0.349 ± 0.038. Under ATATTCAT stands 0.238 ± 0.022. Consider ATGGGGAG, for which the “PBM 8-mer E-score” value worked out at 0.252 ± 0.011. The result for ACGTGTTC reads 0.103 ± 0.017.

(Values after the supplement of paper PMC12636033.)
